# Screens deposited in PubChem BioAssay by National Center for Advancing Translational Sciences (NCATS).
# Compounds with a hit are over-represented: about 6.2% of the library has one in this group of screens.
# LASV entry inh: blocks Lassa virus binding to or entry into cells | Lassa virus pseudotype entry inhibition, cell reporter | Potency, µM (titrated, usually from 37.9 µM), without a hit: top-dose activity change, negative = inhibition, usual class: inhibitors | 1.2% of 300,000 active; calls by dose curve; tested in HEK293 cells; also: potency is read from the fitted curve at half-maximal effect; nearly all actives have a fitted effect of over 50% in size
# MARV entry inh: Marburg virus entry inhibition | Marburg virus pseudotyped entry inhibition, cell reporter | 1.8% of 300,000 active | Potency, µM (highest dose often 37.8 µM), inactives show at the top dose activity change, negative = inhibition, usual class: inhibitors; calls by dose curve; tested in HEK293 cells; also: potency is read from the fitted curve at half-maximal effect
# HCMV antiviral: inhibitors of human cytomegalovirus; AID 1259415; 4.5% of 410,000 active; HFF cells, HCMV-luciferase reporter, 72 h; active compounds read low; activity change, negative = inhibition, % at 57.5 µM; in the data active = activity change below about -60%; inconclusive = no clear call, values can overlap the other calls; inactive = above about -39%
#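 Steps: HFFs plated, 16 h 37C; compounds added; HCMV-luciferase added to MOI 1 PFU/cell; 72 h 37C; OneGlo reagent, 5 min room temperature; luminescence read, normalized to controls.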
# FMDV antiviral: antivirals against foot and mouth disease virus | Potency, µM (series often up to 57.9 µM), for inactives: at the highest dose activity change, negative = inhibition, hits mostly inhibitors | FMDV antiviral cell-based qHTS | AID 1159524 | 1.2% of 410,000 active; calls by dose curve; tested in HEK293T cells; also: read-out not given here; potency is read from the fitted curve at half-maximal effect; nearly all actives have a fitted effect of over 45% in size
# The depositor's hits bear a star; u = inconclusive; x = not tested or not shown; [ ] = remark or other dose. % is scaled to controls: 0 for no effect and ±100 for the full control effect.
SMILES,LASV entry inh,MARV entry inh,HCMV antiviral,FMDV antiviral
CCCC(C)C(=O)Nc1nc(C)c(-c2csc(Nc3ccc(Cl)cc3)n2)s1 (stereo unspecified),x,x,-80*,u
CCN1CCN(c2sc(S(=O)(=O)CC)nc2S(=O)(=O)c2ccc(C)cc2)CC1,x,x,-72*,-2%
Cc1ccc(C(=O)COC(=O)c2cc(-c3cccs3)nc3ccccc23)cc1,-34%[46.1 µM],17%[46.1 µM],21,63%
COc1ccc(N2C(=O)/C(=C/c3ccc(C)o3)C(=O)NC2=S)c(OC)c1,x,x,11,20µM*
O=C(/C=C/c1ccccc1)NC(NC(=S)Nc1ccc(Cl)cc1)C(Cl)(Cl)Cl (stereo unspecified),u,4.6µM*,u,-21%
Cc1nc2ncccn2c1-c1csc(Nc2ccc(N(C)C)cc2)n1,-3%,u,-65*,u
Cc1ccc(NS(=O)(=O)c2cccc3cccnc23)c(Br)c1,3%[46.1 µM],-9%[46.1 µM],-82*,8%
Cc1cccc(Cl)c1NC(=O)N1CCCN(c2nc3ccc(Cl)cc3s2)CC1,x,x,-35,u
COc1ccc(NC(=O)CSc2nc(-c3cccs3)cc(C(F)(F)F)c2C#N)cc1,-9%[46.1 µM],4%[46.1 µM],-1,-16%
O=S(=O)(/C=C/c1ccccc1)Nc1ccc(N2CCOCC2)cc1,-21%,8%,19,16%
COc1ccc(/C=C/C(=O)Nc2ccccc2C(F)(F)F)cc1OC,u,5%,4,0%
Cc1cccn2c(=O)c(/C=C(\C#N)C(=O)NC3CCS(=O)(=O)C3)c(N3CCC(C)CC3)nc12 (stereo unspecified),0%,-6%,2,-14%
Cc1nc(NC(=O)CSc2ccc(-c3nc4ccccc4[nH]3)cn2)sc1C,21%,u,-30,6%
C=C1CC(Cn2cc(Br)c(=O)[nH]c2=O)(c2ccc(-c3ccccc3)cc2)OC1=O (stereo unspecified),u,u,-97*,u
CC(C)CCn1c(COc2ccccc2)n[nH]c1=S,6%[46.1 µM],1%[46.1 µM],-62*,1%
CC1(C)Cc2c(c(N3CCCC3)nc3sc4c(N5CCNCC5)ncnc4c23)CO1,x,x,x,-25%
CCCn1c(=O)c2sccc2n2c(CCCC(=O)Nc3ccc(Oc4ccccc4)cc3)nnc12,-24%[46.1 µM],x,-61*,-21%
COc1ccc2nc(N)sc2c1,8%,5%,43,35%
COc1c(O)cccc1O,x,x,x,-5%
COc1ccc(C(=O)NC2CCCCCC2)cc1S(=O)(=O)N1CCCc2ccccc21,7.1µM*,u,-62*,19%
Clc1ccsc1-c1ccc2ccccc2n1,u,u,32,57%
Cc1c(C(=O)OCc2nc3scc(-c4ccccc4)c3c(=O)[nH]2)cccc1[N+](=O)[O-],14%,u,u,14µM*
COc1ccc(Nc2cc(C(=O)NCCCN(C)Cc3ccccc3)c3ccccc3n2)cc1OC,2%[46.1 µM],x,-100*,-16%
NC/C=C\C(=O)O,u,u,x,0%
C/C(=N/NC(=O)CNC(=O)COc1ccccc1)c1ccco1,-1%,u,-63*,15%
SMILES,LASV entry inh,MARV entry inh,HCMV antiviral,FMDV antiviral
CN(C)CCNS(=O)(=O)c1ccc(N2CCN(c3ccc(F)cc3)CC2)c([N+](=O)[O-])c1,u,18µM*,-76*,u
COCCCNC(=O)c1ccc2c3c(onc13)-c1ccccc1C2=O,u,u,x,-104%
Cc1nc2ccc(NC(=O)c3cccc(S(=O)(=O)N4CC(C)OC(C)C4)c3)cc2s1 (stereo unspecified),u,-28%[46.1 µM],0,20µM*
C=C1C(=O)OC2C=C(C)CCC=C(C)CCC12 (stereo unspecified),x,x,x,-20%
COc1ccc(CCC(=O)Nc2ccc(Cl)c(S(=O)(=O)N3CCCC3)c2)cc1,x,x,-103*,-28%
COc1ccc(CCNC(=O)C2CC(=O)N(c3ccc(C)cc3)C2)cc1OC (stereo unspecified),-2%[46.1 µM],16%[46.1 µM],7,17%
N#Cc1nc(-c2ccc(COc3ccc(Cl)cc3)o2)oc1N1CCC(C(N)=O)CC1,-13%[46.1 µM],13%[46.1 µM],-65*,u
CC(=O)c1ccc(N2CCN(c3ccc(C(F)(F)F)cn3)CC2)cc1,3%,-3%,u,-27%
COc1ccc(Cl)cc1NC(=O)CCNS(=O)(=O)c1cccc2nonc12,-9%[46.1 µM],-4%[46.1 µM],37,-4%
C=CCNC(=S)N/N=C/c1ccc(-c2ccc(OC)cc2)o1,1.8µM*,u,13,14µM*
COc1ccc2[nH]c3c(N4CCN(Cc5ccc6c(c5)OCO6)CC4)ncnc3c2c1,u,u,-26,u
COc1ccccc1-n1ccnc1SCC(=O)NC1CCCC1,x,5%[46.1 µM],63,-7%
N#CCc1ccc(NS(=O)(=O)c2ccc(C3CCCCC3)cc2)cc1,0%,u,-64*,33%
COc1ccc(COC(=O)NNC(=O)c2ccccc2Cl)cc1,4µM*,1%,19,-11%
